CHT PAM: human CHT allosteric activation. CHT-expressing cells, membrane potential dye, choline EC20; hits give high values; LV-AA mutant CHT in HEK293 cells. 310,000 tested, 0.49% active. B-score at 10 µM;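 active = initial fluorescence not abnormally high and integrated response B-score, plate-corrected, over 3 SD above library mean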
CHT block: inhibits the human high affinity choline transporter. Q9GZV3. CHT-expressing cells, membrane potential dye, choline response; hits give low values. B-score at 10 µM. 310,000 tested, 0.86% active;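 active = B-score over 3 SD under the library average, and starting fluorescence ratio not unusually high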;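 note: choline stimulus applied at its EC90 after an EC20 pre-addition; B-score computed on integrated fluorescence ratio after choline addition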
TMEM16A inh: inhibitors of mouse TMEM16A calcium-activated chloride channel | 310,000 tested, 1.2% active | HEK293 TMEM16A/YFP iodide influx fluorescence, ionomycin | Q8BHY3 | normalized B-score (activity score, 25-100; higher = stronger inhibition) at 10 µM;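 active = ratio plate-corrected score three or more library SD toward inhibition, starting fluorescence score within five deviations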;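 note: score derived from kinetic fluorescence span divided by baseline fluorescence per well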
PKA-R2B act: activates the human PKA-R2B holoenzyme complex | PKA-R2B holoenzyme dissociation, Cy5-IP20 fluorescence polarization; R2B truncated from residue 108, S112A mutant; 0% DMSO only, 100% 113 µM cGMP | P22694+P31323 | AID 504700 | activation, % at 11.4 µM | 340,000 tested, 0.079% active;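 active = activation above a cutoff set at the mean over all compounds plus 3 SD, cut at about 18% in these data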;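 note: higher means more holoenzyme dissociation and a rise in polarization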
Target sequence (P31323 whole entry, looked up, other chains not shown, the tested form may be a part): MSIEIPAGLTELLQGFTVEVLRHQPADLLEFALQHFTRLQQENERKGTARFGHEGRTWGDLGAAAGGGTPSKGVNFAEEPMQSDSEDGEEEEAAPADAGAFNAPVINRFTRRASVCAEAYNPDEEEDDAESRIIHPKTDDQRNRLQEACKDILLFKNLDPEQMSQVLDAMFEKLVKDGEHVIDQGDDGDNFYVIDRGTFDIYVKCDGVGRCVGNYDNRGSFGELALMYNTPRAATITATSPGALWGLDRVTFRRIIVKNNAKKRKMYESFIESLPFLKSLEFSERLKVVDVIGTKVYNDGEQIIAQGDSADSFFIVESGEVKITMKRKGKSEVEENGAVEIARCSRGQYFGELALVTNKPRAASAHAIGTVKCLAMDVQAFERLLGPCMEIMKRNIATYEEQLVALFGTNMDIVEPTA
TMEM16A act: mouse TMEM16A channel activation, primary screen; Q8BHY3; HEK293 TMEM16A/YFP-H148Q/I152L, iodide quench fluorescence; hits give low values; B-score at 10 µM; 340,000 tested, 0.3% active;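 active = fluorescence-ratio B-score plate-corrected deviation score at least 3 library SD below zero, with starting fluorescence score within 5 deviations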;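 note: channel opened by trigger with iodide after compound preincubation; score built on the fluorescence ratio of max minus min over baseline; more negative score means more quench and so TMEM16A activation or potentiation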
PKA-R1A act: PKA-R1A complex activation | P00514+P68181 | PKA-R1A dissociation, Cy5-IP20 fluorescence polarization; scaled: DMSO 0%, 113 µM cGMP 100% | activation, % at 11.4 µM | 340,000 tested, 0.083% active;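 active = percent activation above the mean of all tested compounds plus 3 SD, cut at about 19% in these data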;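 note: higher means more PKAc released from R1A so a rise in polarization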
CHT act confirm: confirmation of human choline transporter (CHT) activators. shares compounds with CHT PAM. CHT-expressing cells, membrane potential dye fluorescence (FDSS); % of choline EC20–EC90 response window; HEK293 expressing CHT LV-AA mutant; choline added at its EC20. activation, % at 10 µM. 2,500 tested, 91% active. AID 504833;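 active = primary screen active, with duplicate mean activation above negative control mean plus 3 SD, cut at about 11% in these data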
HEK293 MP dye: CHT activator counter-screen hit in parental HEK293 cells. membrane potential dye fluorescence (FDSS); measured after EC20 choline addition. shares compounds with CHT PAM. 2,500 tested, 62% active. AID 623908. ratio readout change at 10 µM, hits read low;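 active = duplicate-averaged ratio beyond 3 SD from buffer wells, up or down, though filed actives are nearly all decreases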
Active calls of the source: *; i = inactive; . = not tested or not shown. Sampled rows, rich in hits. Any-hit rate of the full collection: about 2.5%.

SMILES	CHT PAM	CHT block	TMEM16A inh	PKA-R2B act	TMEM16A act	PKA-R1A act	CHT act confirm	HEK293 MP dye
Cc1cccc(C(=O)NNC(=O)c2ccc(O)cc2)c1	i	i	i	7	i	11	.	.
COC(=O)c1ccccc1NC(=O)CN1CCN(C23CC4CC(CC(C4)C2)C3)CC1	6.9*	i	i	3	i	-8	30*	i
Cn1c(=O)c(=O)n(C)c2cc([N+](=O)[O-])c(N3CCOCC3)cc21	6.5*	i	i	1	i	-16	66*	-61*
Cc1ccc(-n2cc(CN3CCN(c4ccccn4)CC3)c(-c3ccc(F)cc3)n2)cc1	i	i	i	1	i	-2	.	.
COc1ccccc1-n1cnc2cc(NCc3cccs3)ccc21	7*	i	i	-9	i	6	59*	i
CC(=O)N(C)c1ccc(NC(=S)NCC(C)C)cc1	i	i	i	-1	i	5	.	.
CCN1CCN(c2cc(C)c3cc(NC(=S)N4CCCC4)ccc3n2)CC1	i	i	i	-7	i	-6	.	.
COc1ccc(-n2c(=S)[nH]c3cc(C(=O)NCc4ccco4)ccc3c2=O)cc1OC	i	i	i	0	i	3	.	.
CCOC(=O)c1sc2ncnc(N3CCN(C)CC3)c2c1C	i	i	i	9	i	-2	30*	-41*
CC(C)C(c1nnnn1Cc1ccc(F)cc1)N1CCN(C2CCCC2)CC1 (configuration not stated)	i	i	i	-5	i	8	.	.
CC[N+](CC)(CC)CCOc1cccc(OCC[N+](CC)(CC)CC)c1OCC[N+](CC)(CC)CC	11*	i	i	4	i	4	72*	-93*
O=C(Nc1ccccc1C(=O)Nc1ccccn1)c1cc(F)c(F)cc1Cl	i	i	i	-4	i	2	.	.
O=C(COC(=O)CCCN=C1NS(=O)(=O)c2ccccc21)NNC(=O)c1ccccc1	i	i	i	-4	i	-2	.	.
CC(C)(C)NC(=O)c1oc2ccccc2c1COc1ccccc1	i	i	i	-2	i	-12	33*	i
CCOC(=O)c1ccc2[nH]c3c(c2c1)CN(C)CC3	6.8*	i	i	2	i	-4	32*	-43*
CN(C(=O)c1ccccc1F)C(c1ccccc1)c1ccccc1	i	i	i	-7	i	-1	.	.
COc1ccc(CC(=O)Nc2cccc(-c3nnc(-c4ccccc4)o3)c2)cc1OC	.	.	.	-10	i	-2	.	.
COc1ccc(C2C(CC(=O)O)=C(Nc3ccccc3)C(=O)N2c2ccccc2)cc1 (configuration not stated)	i	i	i	0	i	-12	.	.
CCN(CC)C(=O)CSc1nc2ccc(NC(=O)CSc3nnc(N)s3)cc2s1	i	i	i	-14	i	-1	.	.
CCn1c(SCC(=O)Nc2ccccc2C(=O)OC)nnc1-c1ccc(N)cc1	i	i	i	5	i	5	.	.
O=C(NCCN1CCOCC1)/C(=C\c1ccc(F)cc1)NC(=O)c1ccccc1	i	i	i	-1	i	-5	.	.
Cc1ccc(C(=O)N2CCC(Cc3ccccc3)CC2)cc1S(=O)(=O)N1CCOCC1	.	.	.	-5	i	6	.	.
CCN(CC)c1ccc(CNc2nc3ccccc3n2C)cc1	i	i	i	-2	i	7	.	.
Cc1ccc(N(C)C(=O)C2CCCN2S(=O)(=O)c2ccc3c(c2)n(C)c(=O)c(=O)n3C)cc1 (configuration not stated)	6.5*	i	i	-5	i	0	24*	-44*
CCn1cc(/C=C(\NC(=O)c2ccccc2OC)C(=O)NCCCn2ccnc2)c2ccccc21	i	i	i	-2	i	7	.	.
SMILES	CHT PAM	CHT block	TMEM16A inh	PKA-R2B act	TMEM16A act	PKA-R1A act	CHT act confirm	HEK293 MP dye
CC(C)N(C(=O)COC(=O)[C@@H]1CC(O)CN1S(=O)(=O)c1ccc(C(C)(C)C)cc1)C(C)C (some centres not stated)	7.1*	i	i	-2	i	0	9	i
COc1ccc(OC)c(C2C(C(=O)c3cc4ccccc4o3)=C(O)C(=O)N2c2cc(C)on2)c1 (configuration not stated)	i	i	i	-9	i	-5	11*	i
O=C(COC(=O)c1c2c(nc3ccccc13)CCCCC2)NCc1ccc2c(c1)OCO2	8.7*	i	i	0	i	-1	36*	i
NCCc1nnc(SCc2ccc(F)cc2)o1	i	i	i	3	i	-1	.	.
COCC(=O)N1CCC(Oc2ccc(C(=O)NC(C)c3nccs3)cc2)CC1 (configuration not stated)	i	i	i	8	i	-4	.	.
COc1ccccc1N1CCN(C(c2ccccc2)c2nnnn2CCc2ccccc2)CC1 (configuration not stated)	i	i	i	-8	i	-13	17*	i
CCCNC(=O)C[C@@H]1C[C@@H]2c3cc(NS(=O)(=O)c4ccc(OC)cc4)ccc3O[C@@H]2[C@@H](CO)O1	.	.	.	8	.	-4	.	.
CCc1cc(Br)ccc1NC(=S)NCCc1ccccc1	i	i	i	2	i	8	12*	i
CN1CCc2c(sc3nc(SCC(N)=O)n(-c4ccccc4)c(=O)c23)C1	i	i	i	0	i	7	40*	-34*
Cc1cc(N2CCN(C)CC2)ccc1NC(=O)c1ccc(-c2ccc(Cl)cc2)o1	i	i	i	2	i	-6	4	i
C=CCc1c(C)nc(SCc2ccccc2)[nH]c1=O	i	i	i	3	i	-17	.	.
COc1ccccc1-c1ccc(SCC(=O)N2CCOCC2)nn1	i	i	i	6	i	-3	.	.
